PTEN del growth: growth suppressors of cells with PTEN tumor suppressor deletion; AID 827; 1.2% of 140,000 active; viability, % at 10 µM; HCT116 PTEN-null viability, CellTiter-Glo, 60 h; hits give low values;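 active = viability at or below a set limit, 4 SD under the median of all tested compounds, cut at about 3.7% in these data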;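 also: PTEN knockout HCT116 line with beta catenin targeted HCT116 as companion control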
WT yeast gro inh: growth inhibition of WT yeast, mitochondrial fusion screen; mitochondrial fusion phenotypic screen, WT strain; inhibition, % at 10 µM; 2.1% of 190,000 active; AID 1362; in the data active = inhibition above about 58%; tested in S. cerevisiae
bCat KO growth: beta-catenin-lacking colon tumor cell growth suppression; AID 818; viability, % at 10 µM; 1.5% of 140,000 active; HCT116 beta-catenin knockout viability, CellTiter-Glo, 60 h; hits give low values;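 active = viability at or under a set limit, the compound median less 4 SD, cut at about 6% in these data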;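 also: 0% = Hyamine 1622 control at 20 µM and 100% = untreated cell control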
hDAT+cocaine: modulates human dopamine transporter uptake under cocaine | LLC-PK1 hDAT cells, [14C]-dopamine uptake with cocaine IC80; actives deviate in either direction | B-score at 10 µM | 1.3% of 110,000 active | Q01959;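 active = Z score or B-score, a plate-position-corrected score, falls beyond the plate's 99.7% confidence bounds, in either direction; inactive = both scores lie inside the 99.7% bounds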;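 also: scored against the spread of the other compound wells on the same plate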
Target sequence (Q01959 whole entry, looked up): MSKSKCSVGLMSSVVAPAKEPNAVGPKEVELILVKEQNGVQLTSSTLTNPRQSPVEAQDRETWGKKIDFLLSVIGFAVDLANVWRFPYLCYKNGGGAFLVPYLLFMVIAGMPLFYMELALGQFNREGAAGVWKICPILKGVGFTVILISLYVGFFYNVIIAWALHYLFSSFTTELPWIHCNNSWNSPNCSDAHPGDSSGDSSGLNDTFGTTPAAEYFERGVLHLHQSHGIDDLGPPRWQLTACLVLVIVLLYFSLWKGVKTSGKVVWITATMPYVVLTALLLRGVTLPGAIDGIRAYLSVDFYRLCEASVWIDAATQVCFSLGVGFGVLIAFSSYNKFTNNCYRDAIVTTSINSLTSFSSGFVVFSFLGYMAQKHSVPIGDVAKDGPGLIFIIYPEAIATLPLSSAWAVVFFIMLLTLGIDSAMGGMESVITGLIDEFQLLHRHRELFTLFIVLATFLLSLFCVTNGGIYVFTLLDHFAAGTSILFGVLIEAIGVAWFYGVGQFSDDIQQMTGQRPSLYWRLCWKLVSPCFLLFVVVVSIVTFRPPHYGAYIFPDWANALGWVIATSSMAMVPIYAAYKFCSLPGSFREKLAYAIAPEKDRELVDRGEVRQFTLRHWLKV
* hit, by the source's call; nt = not tested or not shown; ! = not confirmed by another sample. Sampled rows, rich in hits. Any-hit rate of the full collection: about 3.6%.

SMILES | PTEN del growth | WT yeast gro inh | bCat KO growth | hDAT+cocaine
CC1(C)Cc2ccccc2C(/C(=N\Nc2cccc(Cl)c2)C(N)=O)=N1 | 58 | 60* | 46 | nt
COc1ccc(Nc2ncnc3scc(-c4ccc(OC)cc4)c23)cc1 | 21 | 72* | 19 | nt
COc1cccc(C(=O)OCCN2CCOCC2)c1 | nt | 6 | nt | nt
C[n+]1c2n(c3ccccc31)N=C(c1ccc(-c3ccccc3)cc1)CS2 | nt | 87* | nt | nt
CSc1ccc(Cl)c(C(=O)NCCOc2cc(C(C)C)ccc2C)c1 | 67 | 67* | 68 | -0.18
O=C(CN1CCN(S(=O)(=O)c2cc(Cl)ccc2Cl)CC1)Nc1ccc2c(c1)OCCO2 | 76 | -13 | 70 | 1.8*!
O=C(Nc1ccc([N+](=O)[O-])cc1)C1CC1(c1ccccc1)c1ccccc1 (centres undefined) | 66 | 33 | 73 | nt
Cc1ccc(NC(=O)COC(=O)/C(=C/c2cccs2)c2cccs2)cc1S(=O)(=O)N(C)C | 59 | 9 | 60 | nt
CCC1Oc2ccc(C)cc2N(CC(=O)NCCCN2CCCCC2CC)C1=O (centres undefined) | 88 | 81* | 91 | -0.92
CCCC[n+]1ccn(C2=C([O-])c3ccccc3C(=O)/C2=N\S(=O)(=O)c2ccccc2)c1 | 1.6* | -23 | 2.1* | 0.9
CCOC(=O)c1c(NC(=O)c2cc3n(n2)C(C(F)(F)F)CC(c2cccs2)N3)sc(C)c1C (centres undefined) | 1.0* | 8 | 1.5* | nt
Cc1cc(C)c(C)c(N=Nc2nc3ccccc3n2C)c1C | 52 | 84* | 46 | nt
Cc1nc(N2CCC(C)CC2)c2oc3ccccc3c2n1 | 48 | 9 | 44 | -0.87
CCOC(=O)C1(C)Oc2cccnc2NC1=O (centres undefined) | nt | 14 | nt | nt
Cn1cnnc1SCc1ccc(C(=O)N=Nc2c(O)n(Cc3ccc(Cl)cc3)c3ccccc23)cc1 | 4 | 4 | 3.8* | nt
Cc1ccc(N=Nc2c(O)n(CN3CCOCC3)c3ccccc23)cc1 | 95 | 10 | 87 | nt
N=c1c2c(ncn1CCN1CCOCC1)Oc1ccc3ccccc3c1C2c1ccccc1 (centres undefined) | 1.3* | -4 | 1.4* | 0.035
CS(=O)(=O)N1CCN(c2ccnc3cc(Cl)ccc23)CC1 | nt | 9 | nt | nt
CCOC(=O)C1CCCN(C(=O)CN2C(=O)c3ccccc3C2=O)C1 (centres undefined) | 95 | 5 | 100 | 1.1
CCOc1ccc(/C=N/n2c(SC)nnc(C(C)(C)C)c2=O)cc1 | 98 | 12 | 91 | 0.49
NNC(=O)c1cccc(COc2ccccc2Br)c1 | 103 | 44 | 98 | nt
COc1ccc(CCNC(=O)CSc2nnc(-c3ccc(F)cc3)c3ccccc23)cc1OC | 94 | 3 | 85 | nt
O=C(N/N=C1/CCSC1)c1cc(Br)ccc1O | nt | 15 | nt | nt
Oc1ccc(Br)cc1/C=N/Nc1ncc(-c2ccccc2)cn1 | nt | 3 | nt | nt
COC(=O)c1ccccc1NC(=O)c1sc(=S)n(C)c1N | 83 | 2 | 85 | 6*
SMILES | PTEN del growth | WT yeast gro inh | bCat KO growth | hDAT+cocaine
CC1CC(N(C(=O)c2ccccc2Cl)c2ccccc2)c2ccccc2N1 (centres undefined) | 29 | 67* | 39 | nt
COCCNC(=S)N(CCc1c(C)[nH]c2ccc(Cl)cc12)Cc1cccs1 | nt | 74* | nt | nt
CC(C)(C)C1CCc2[nH]c3ccccc3c(=O)c2C1 (centres undefined) | 77 | 82* | 78 | -0.63
CCN1/C(=C/C=C/C=C/c2sc3ccccc3[n+]2CC)Sc2ccccc21 | 1.7* | 86 | 1.2* | -0.72
Cc1noc(C)c1C(=O)OCC(=O)Nc1ccccc1Oc1ccccc1 | 93 | 59* | 91 | -0.58
C=C1CCN([C@@H](Cc2ccccc2)C(=O)NC2CCN(Cc3ccccc3)CC2)S(=O)(=O)c2ccccc21 | nt | nt | nt | 0.54
N#CC1=C(N)SC(N)=C(C#N)C1c1c(Cl)cccc1Cl | 88 | 63* | 92 | -0.91
O=C(NC1=NCCS1)c1cc(-c2ccccc2)nn1-c1ccccc1 | nt | nt | nt | -0.5
COC(=O)C1=C(O)C(C(=O)OC)C(c2ccc(C)cc2)C(C#N)(C#N)C1c1ccc(C)cc1 (centres undefined) | 18 | 67* | 21 | -0.75
O=C(NCc1ccco1)c1ccc(CNc2c(N3CCCCC3)c(=O)c2=O)cc1 | 100 | -1 | 96 | nt
COc1ccc(C(=O)OC2CCN(c3ncc(C(F)(F)F)cc3Cl)CC2)cc1 | 57 | 4 | 3.4* | 0.039
Cc1ccc2nc(-c3ccccc3)c(CN3CCN(c4ccccc4F)CC3)n2c1 | nt | 83* | nt | nt
COc1ccc(CNC(=O)Cn2cncn2)cc1OC | nt | 9 | nt | nt
CCN1CCN(c2cc(C)c3cc(NC(=O)Cc4ccc(OC)c(OC)c4)ccc3n2)CC1 | 78 | 13 | 96 | 3.1*
COc1ccc(C2=NN(C(C#N)c3ccc(OC)cc3)C(c3ccccc3)C2)cc1 (centres undefined) | 47 | 0 | 48 | nt
Cc1cc(C)c(O)c(-c2cc(C(=O)Nc3ccc(S(=O)(=O)N4CCOCC4)cc3)[nH]n2)c1 | 1.2* | -20 | 2.3* | -0.086
CC1CCCC(NC(=S)Nc2cccc(S(=O)(=O)N(C)C)c2)C1C (centres undefined) | nt | 10 | nt | nt
CCN1/C(=C/c2cc[n+](CCCS(=O)(=O)[O-])c3ccccc23)Sc2ccccc21 | nt | 17 | nt | nt
O=C1CCC([N+](=O)[O-])C(c2cccc3ccccc23)N1 (centres undefined) | nt | 1 | nt | nt
O=C(Oc1c(CN2CCOCC2)cc(Cl)c2cccnc12)c1cccs1 | nt | 6 | nt | nt
O=[N+]([O-])c1cc(Cl)ccc1N1CCCC1 | nt | -6 | nt | nt
O=C(N/N=C/c1ccc([N+](=O)[O-])s1)C(O)c1ccccc1 (centres undefined) | 1.0* | -15 | 0.8* | nt
CN(C)c1ccc(/C=C/c2ccc3ccccc3[n+]2C)cc1 | 2.0* | 87 | 2.1* | nt
COc1cc(C)ccc1S(=O)(=O)n1nc(C)cc1C | nt | -14 | nt | nt
CCn1cc([N+](=O)[O-])c(C(=O)Nc2ccc(Cn3nc(C)cc3C)cc2)n1 | 100 | 2 | 91 | 0.36
SMILES | PTEN del growth | WT yeast gro inh | bCat KO growth | hDAT+cocaine
Cc1nc2ccc(C(=O)NCc3ccc4c(c3)OCO4)cc2s1 | nt | 64* | nt | nt
COc1ccc(C(C(=O)NC2CCCCC2)N(C(=O)CCl)c2cccc(Cl)c2)cc1 (centres undefined) | 1.6* | -24 | 2.3* | nt
CS(=O)c1ccccc1-c1nc(-c2cccc(Cl)c2)no1 (centres undefined) | nt | 12 | nt | nt
Cc1nn(Cc2ccc(C(=O)N3c4ccc(F)cc4CCC3C)o2)c(C)c1Br (centres undefined) | 58 | 44 | 46 | 3.3*
CCOC(=O)c1ccc(NS(=O)(=O)c2c(N)n(C)c(=O)n(C)c2=O)cc1 | nt | nt | nt | -0.77
COCC(=O)N1CCCC(C(=O)c2ccc(-c3ccccc3)c(F)c2)C1 (centres undefined) | nt | 59* | nt | nt
Oc1ccc(Cl)cc1-c1cc(-c2ccccc2Cl)[nH]n1 | 34 | 37 | 28 | -0.2
c1ccc(-c2nc(CSc3n[nH]c(-c4cccs4)n3)cs2)cc1 | 88 | 12 | 82 | 4.1*
Cc1cccnc1Nc1nc(-c2ccc(O)cc2O)cs1 | 65 | 48 | 67 | 5.4*
Cc1cc(C)n(Cc2ccc(NC(=O)c3nn(C)cc3[N+](=O)[O-])cc2)n1 | 1.8* | 30 | 5.3* | -0.24
O=C(CCOc1ccccc1)Nc1cccc([N+](=O)[O-])c1 | nt | 8 | nt | nt
COc1ccc(N(CC(=O)NCCC2=CCCCC2)S(=O)(=O)c2ccc(C)cc2)cc1 | nt | 9 | nt | nt
CSCCC(=O)Nc1nc(-c2ccccn2)cs1 | nt | 2 | nt | nt
O=[N+]([O-])c1ccc2nc(/C=C/c3ccc(Cl)cc3)[nH]c2c1 | 2.8* | 67* | 2.1* | 0.43
